{"source": "PubChem BioAssay", "data": [{"test": "reducers of endogenous Her2 protein level, primary screen, SKBR3 breast tumor cells, AlphaScreen, ATP viability (AID 461);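 note: percent of carrier control wells set as 100% viability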", "conditions": "18-24 h, measured here: SKBR3 viability, ATP luminescence, at 10 µM", "units": {"viability": "%"}, "values": [{"smiles": "Nc1nc(N2CCCCC2)nc(N(c2ccccc2)c2ccccc2)n1", "viability": 107}, {"smiles": "O=C1c2ccccc2C(Nc2cccnc2)N1Cc1ccccc1Cl", "note": "(centres undefined)", "viability": 93}, {"smiles": "CCN1CCN(c2nc3c(c(=O)[nH]c(=O)n3C)n2CCSc2nc3ccccc3s2)CC1", "viability": 95.5}, {"smiles": "COc1cc(C(O)c2nc3ccccc3n2C)cc(OC)c1OC", "note": "(centres undefined)", "viability": 91.5}, {"smiles": "CCOC(=O)N1CCC(Nc2nc3ccccc3n3cnnc23)CC1", "viability": 94}, {"smiles": "COc1ccc(C2C(C(C)=O)=C(C)N=c3s/c(=C/c4ccc5c(c4)OCO5)c(=O)n32)cc1", "note": "(centres undefined)", "viability": 85}, {"smiles": "CCOC(=O)C1=C(C)N(C)C(=O)NC1c1ccccc1OC", "note": "(centres undefined)", "viability": 97}, {"smiles": "CCCCS(=O)(=O)NC1=NCN(CCOC(=O)c2ccccc2)CN1", "viability": 95.5}, {"smiles": "COc1ccc(-n2c(Cc3cccn3C)nnc2SCC(=O)Nc2cccc(Cl)c2)cc1", "viability": 103}, {"smiles": "CCC1CCCCN1C(=O)CSc1nnc(-c2ccc(OC)cc2)o1", "note": "(centres undefined)", "viability": 98}, {"smiles": "COc1ccc(N(CC(=O)Nc2ccc3c(c2)OCO3)S(=O)(=O)c2c(C)nn(C)c2C)cc1", "viability": 90.5}, {"smiles": "CCOc1ccc(C2CC(c3ccccc3C)n3nc(N)nc3N2)cc1", "note": "(centres undefined)", "viability": 87.5}, {"smiles": "Cc1cc(N)n2nc(-c3ccccc3)cc2n1", "viability": 95}, {"smiles": "CCCCCn1c(CCNC(=O)CCC)nc2ccccc21", "viability": 96.5}, {"smiles": "O=C(c1ccc2c(c1)OCCO2)N1CCCCC1", "viability": 117}, {"smiles": "O=C(NCCc1c[nH]c2ccccc12)c1cnc2n(c1=O)CCS2", "viability": 92}, {"smiles": "CCc1cc(=O)n2[nH]c(C)c(-c3ccccc3OC)c2n1", "viability": 80.5}, {"smiles": "Cc1ccc(CSc2nc3c(c(=O)[nH]2)CCC3)cc1", "viability": 86.5}, {"smiles": "CN(CCNS(=O)(=O)c1ccc2c(c1)oc(=O)n2C)Cc1ccccc1", "viability": 86}, {"smiles": "COc1ccc(-c2nnc(SCC(=O)NC(C)c3ccccc3)o2)cc1", "note": "(centres undefined)", "viability": 94}, {"smiles": "CCOc1ccc(Cn2nnc(C(=O)Nc3cc(C)cc(C)c3)c2N)cc1", "viability": 89.5}, {"smiles": "CCCCCn1c(CN2CCN(C(=O)c3ccco3)CC2)nc2c1c(=O)n(C)c(=O)n2C", "viability": 96.5}, {"smiles": "CCN1CCN(Cc2ccc(NC(=O)Nc3ccccc3)cc2)CC1", "viability": 82}, {"smiles": "CCCN(CCC)C(=O)c1c(C)[nH]c(C(=O)OCC)c1C", "viability": 98}, {"smiles": "COc1cccc(C2CC(c3c(Cl)cccc3Cl)n3nc(N)nc3N2)c1", "note": "(centres undefined)", "viability": 97}, {"smiles": "Cc1c(C(=O)OCc2ccccc2)[nH]c2c1C(=O)CC(c1ccco1)C2", "note": "(centres undefined)", "viability": 86.5}, {"smiles": "Cn1c(=O)c2c(nc(SCCOc3ccc4ccc(=O)oc4c3)n2C)n(C)c1=O", "viability": 98.5}, {"smiles": "COc1ccc(NC(=O)CN(c2cc(C)cc(C)c2)S(=O)(=O)c2c(C)noc2C)cc1OC", "viability": 89}, {"smiles": "CCOc1ccc(N2CC(C(=O)Nc3ccccc3OC)CC2=O)cc1", "note": "(centres undefined)", "viability": 106}, {"smiles": "CC(C)CNc1oc(-c2ccc(F)cc2)nc1C#N", "viability": 108}, {"smiles": "O=C(Nc1nnc(N2CCCCCC2)s1)c1cc(-c2ccc(Br)cc2)on1", "viability": 97}, {"smiles": "Cc1ccc(N=Cc2ccc[nH]2)c(O)c1", "viability": 96}, {"smiles": "CCCOC(=O)c1[nH]c2c(c1C)C(=O)CC(c1cc(OC)c(OC)c(OC)c1)C2", "note": "(centres undefined)", "viability": 89}, {"smiles": "C=CCSc1nc2sc(C)c(C)c2c(=O)[nH]1", "viability": 97.5}, {"smiles": "O=C(c1ccc(Br)cc1)N1CCN(S(=O)(=O)c2ccccc2)CC1", "viability": 113}, {"smiles": "CN(C(=O)c1ccco1)c1nnc(C23CC4CC(CC(C4)C2)C3)s1", "viability": 86}, {"smiles": "COc1ccc(-c2nc3c(n2O)CCC/C3=N\\O)cc1", "viability": 89.5}, {"smiles": "CC1CCC(NC(=O)C2(C)CCC(=O)N2Cc2cccnc2)CC1", "note": "(centres undefined)", "viability": 97}, {"smiles": "Cc1cnc(NC(=O)CSc2nnc(COc3c(C)cccc3C)o2)s1", "viability": 83}]}]}
